MCF10A rerep: A quantitative high throughput screen for small molecules that induce DNA re-replication in MCF 10a normal breast cells. MCF 10A DNA re-replication, Hoechst nuclear intensity, 48 h. Potency, µM (titrated, usually from 46.1 µM), inactives show at the highest dose activity, positive = re-replication, most hits filed as activators. 350,000 compounds, 2.9% hits. AID 624296, 2012; note: % of control where 0% means no effect; nearly all actives have a fitted effect of over 50% in size
KB-V1 MDR tox: qHTS assay for MDR1-selective chemotherapeutics: Primary screen using the drug-selected MDR subline cells KB-V1; KB-V1 MDR cells viability, CellTiter-Glo, 72 h; Potency, µM (doses to about 46.1 µM), actives largely listed as cytotoxic; 400,000 compounds, 3.4% hits; note: % is set by controls: 0 for no effect and ±100 for the full control effect; nearly all actives have a fitted effect of over 60% in size
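Cells of the MDR subline KB-V1 are plated, dosed with compound at multiple concentrations, and incubated 72 h at 37 degrees C; CellTiter-Glo is then added and luminescence read after 10 min.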
SW480 rerep: A quantitative high throughput screen for small molecules that induce DNA re-replication in SW480 colon adenocarcinoma cells | 340,000 compounds, 1.8% hits | SW480 DNA re-replication, Hoechst DNA content imaging, 48 h | Potency, µM (doses to about 46.1 µM), for the others: top-dose re-replication activation, most hits filed as activators; note: % of control where 0% means no effect; nearly all actives have a fitted effect of over 55% in size
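250 cells/well; 23 nL cpd via pin tool; 48 hr, 37 C, 5% CO2; Hoechst 40 min; imager read of total nuclear intensity, ex 405/em 500-530 nm.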
ELG1 DNA repair: qHTS screen for small molecules that inhibit ELG1-dependent DNA repair in human embryonic kidney (HEK293T) cells expressing luciferase-tagged ELG1 | 330,000 compounds, 2.3% hits | Potency, µM (doses to about 46.1 µM), for the others: at the top dose activity change, negative = inhibition, hits mostly inhibitors | HEK293T ELG1-luciferase reporter, luminescence, 16 h; DNA damage induced by 5-fluorouridine; note: % is set by controls: 0 for no effect and ±100 for the full control effect; nearly all actives have a fitted effect of over 55% in size
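Quantitative HTS, concentration-response format. 2,000 cells/well co-treated with 5-fluorouridine and compound, 16 hr in 5% CO2 at 37 °C; ONE-Glo luminescence read after 30 min.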
KB-3-1 tox: qHTS assay for MDR1-selective chemotherapeutics: Primary screen using the parental adenocarcinoma cell KB-3-1 | KB-3-1 viability, CellTiter-Glo ATP luminescence, 72 h | Potency, µM (series often up to 46.1 µM), hits mostly cytotoxic | 400,000 compounds, 1.4% hits | AID 1347075, 2019; note: % is set by controls: 0 for no effect and ±100 for the full control effect; nearly all actives have a fitted effect of over 60% in size
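KB-3-1 parental drug-naive adenocarcinoma cells in DMEM/10% FBS, incubated 72 h at 37 C with pin-transferred compounds across a concentration series. Viability by CellTiter-Glo luminescence; concentration-response curves fitted after normalization.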
Active calls of the source: *; i = inactive; u = inconclusive; x = not tested or not shown; ! = not confirmed by another sample; [ ] = another dose, or the depositor's remark. The list is not random: actives were taken first. Their share in the collection is about 8.2%. Calls come from the whole dose curve; as a rule, active = well fitted curve in the direction sought with a large enough effect; inconclusive = small, poorly fitted or top-dose-only effect, or another doubt; inactive = no such curve, though single readings can be large; an effect the other way counts as inactive or inconclusive. Potency is the fitted concentration of half-maximal effect.

SMILES	MCF10A rerep	KB-V1 MDR tox	SW480 rerep	ELG1 DNA repair	KB-3-1 tox
COc1ccc(C(=O)NCc2ccccc2CN2CCCC2)cc1S(=O)(=O)N1CCOCC1	u	i	-5%	2%	i
Cc1ccccc1-c1cc(C(=O)NCc2cccc(C(F)(F)F)c2)n(CC2CC(c3cccnc3)=NO2)n1 (centres undefined)	28%	u	2%	16µM*	i
CC(=O)c1cccc(NC(=S)NC(=O)c2ccccc2Br)c1	9%	21µM*	-3%	1%	i
CCc1ccc2oc(C(=O)NCCc3ccc(OC)c(OC)c3)cc(=O)c2c1	x	5.2µM*	x	x	16µM*
CC(NC(=O)COc1ccccc1)C(=O)N1CCN(c2ccc(F)cc2)CC1 (centres undefined)	11%	18µM*	-4%	20%	i
Cc1cccc(C)c1NC(=O)c1cc2c(=O)c3ccccc3oc2nc1C(F)(F)F	0%	2.1µM*	17%	-8%	i
CCOc1ccccc1C1CC(=O)Nc2cc(C)c(C)cc21 (centres undefined)	u	8.2µM*	18µM*	-9%	u
CCOC(=O)/C(N=Nc1ccc(C(=O)O)cc1[N+](=O)[O-])=C(\C)O	3.7µM*	i	-67%	8%	i
Cc1ccc(OCc2nc3ccccc3n2C(C(=O)Nc2c(C)cccc2C)C2CC2)cc1 (centres undefined)	x	u	x	x	i
O=S(Cc1ccc(Cl)cc1)c1ncc(CO)n1Cc1ccccc1 (centres undefined)	-1%	i	u	u	16µM*
O=C(/C=C/c1ccc(Br)o1)NC(c1ccccc1)c1ccccc1	1%	23µM*	14%	1%	i
CN(C)S(=O)(=O)c1ccc(C(=O)OCC(=O)c2csc(N3CCCCC3)n2)cc1	10%	i	u	u	i
CC1CN(CCOc2ccccc2-c2ccccc2)CC(C)O1 (centres undefined)	21%	21µM*	-3%	-12%	u
CC(C)Oc1cccc(C2CC(=O)Nc3cc4c(cc32)OCO4)c1 (centres undefined)	x	u	x	x	3.7µM*
COc1ccccc1Nc1nc(N)nc(CSC(=S)N2CCN(c3ccccc3)CC2)n1	-23%[9.22 µM]	u	-17%	u	i
COc1ccc(CN2C(=O)c3ccccc3C2c2nnnn2C(C)C)cc1OC (centres undefined)	x	u	x	x	i
COc1ccc(NC(=S)NC(=O)c2ccc3c(c2)OCCO3)cc1	2%	i	-7%	u	i
Cc1ccc(NC(=S)c2nc3ccccc3[nH]2)c(C)c1	u	u	1%	u	21µM*
CCCNc1c(NS(=O)(=O)c2ccc(OC)c(OC)c2)c(=O)oc2ccccc12	-1%	i	-2%	-4%	i
CCC(=O)OCCNc1cc(Sc2nc3ccccc3[nH]2)c2nonc2c1[N+](=O)[O-]	1.3µM*	i	10µM*	-11%	23µM*
Cc1cc(N2CCOCC2)nc2ccc(NC(=O)CCC(=O)N3CCN(c4cccc(C(F)(F)F)c4)CC3)cc12	15µM*	u	19%	u	u
OC1COC(O)C(O)C1O (centres undefined)	-11%	i	u	2%	i
O=C(Nc1ccc([N+](=O)[O-])cc1)NN1CCCCCC1	3%	u	-1%	x	u
Cc1ccc(S(=O)(=O)N2C[C@H]3[C@H]4C(=O)N(c5ccccc5)C(=O)[C@H]4C[C@H](OC(=O)NCc4ccccc4)[C@@]3(O)C2)cc1	x	i	x	x	i
O=C(Cc1ccc(N2CCNC2=O)cc1)N1CCCC(Nc2cccc(F)c2)C1 (centres undefined)	3.7µM*	u	u	u	4.1µM*
SMILES	MCF10A rerep	KB-V1 MDR tox	SW480 rerep	ELG1 DNA repair	KB-3-1 tox
Cc1nc(C)c(C(=O)NCc2ccccc2Cl)o1	1%	21µM*	-3%	-16%	u
COc1ccc(NC(=O)CSc2ccc3c4c(cccc24)C(=O)c2ccccc2-3)cc1	2.6µM*	u	12µM*	5%	u
CC(=O)c1cccc(NS(C)(=O)=O)c1	3%	i	1%	-11%	i
C=CCn1c(C(C)n2c(-c3cnccn3)nc3ccccc32)nc2ccccc21 (centres undefined)	x	u	x	x	i
Cc1cc(C(=O)CCC(=O)N(C)CC2COc3ccccc3O2)c(C)s1 (centres undefined)	x	i	x	x	i
CC(C)C(CCNC1CCN(C)CC1)c1ccc(Cl)cc1 (centres undefined)	u	u	14%	23µM*	u
COC(=O)c1ccccc1NC(=O)CSc1nc2ccccc2nc1Cc1ccc(F)cc1	x	u	x	x	i
COc1ccc(NC(=O)c2cn(-c3ccccc3)nc2-c2ccc(C)cc2)cc1	x	i	x	x	i
COc1cccc(NC(=O)CNS(=O)(=O)c2ccc(Cl)cc2)c1	0%	i	-1%	-13%	i
C/C(=N\S(=O)(=O)c1ccc(C)cc1)N1CCN(S(=O)(=O)c2ccccc2)C1C(C)C (centres undefined)	-1%	5.8µM*	6%	-19%	i
COc1cccc(/C(O)=C/c2nc3ccc(C(=O)NCCc4ccc(Cl)cc4)cc3[nH]c2=O)c1	8.2µM*	u	12µM*	u	21µM*
Cc1ccc(S(=O)(=O)NCC(=O)N(CC(=O)NC2CCCC2)CC2CCCO2)cc1 (centres undefined)	-1%	i	9%	-7%	i
CCOc1ccc(CCNC(=O)c2ccc(F)c(S(=O)(=O)N3CCOCC3)c2)cc1OCC	17%	u	1%	-7%	u
COc1ccccc1CNS(=O)(=O)c1ccc(-c2cnc(C3CC3)o2)cc1	u	5.8µM*!	u	u	u
O=C(Cn1ncc(Cl)c(Cl)c1=O)N1CCN(S(=O)(=O)c2ccc3ccccc3c2)CC1	u	i	u	u	16µM*
N=C1C(c2nc3ccccc3s2)=C(O)CN1Cc1ccccc1	5.2µM*	u	u	4%	4.1µM*
CCc1cc2cc(C(=O)N3CCN(c4ccccc4)CC3)sc2s1	15%	i	16%	0%	i
O=C(c1ccc(Cn2c(=O)[nH]c3ccccc3c2=O)cc1)N1CCN(c2ccccc2)CC1	-3%	21µM*	4%	u	u
NC(=O)c1ccccc1N=Cc1ccccn1	2%	i	-20%	3%	i
O=C(NC(NC(=S)N1CCOCC1)C(Cl)(Cl)Cl)c1ccc(Cl)cc1 (centres undefined)	0%	13µM*	5%	u	i
